Screening data: PubChem, several laboratories
Shown are actives, neighbours in structure and some others; about 3.4% of the full set was active somewhere.
Shn3 3UTR inh = reduction of Shn3 3'UTR firefly luciferase signal, primary screen, Schnurri-3 inhibitor project, cell-based, Clone20 osteoblasts, set 2. actives 0.52% (n = 360,000). AID 588674, 2011. Clone20 osteoblast Shn3 3'UTR firefly luciferase, 24 h. inhibition, % at 12.5 µM;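 active = mean inhibition of at least 75% with every replicate also reaching 75%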;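 note: 0% = median of neutral control wells and 100% = pilot-screen positive control compound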
EBV LMP1 NFkB = EBV LMP1-driven NF-kappaB luciferase reporter inhibitors, primary screen, cell-based, luminescence, single point. AID 504558, 2011. actives 0.69% (n = 350,000). LMP1-induced NF-kappaB luciferase reporter cells. inhibition, % at 12.5 µM; in the data active = inhibition above about 41%;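 note: 0% = neutral control wells and 100% = reference inhibitor control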
TRPM1 prom inh = inhibitors of MITF-dependent TRPM1 promoter reporter, primary screen, cell-based, SK-MEL-5, single point, luciferase; inhibition, % at 12.5 µM; SK-MEL-5 TRPM1 promoter luciferase, 24 h; actives 0.83% (n = 330,000); AID 488899, 2010;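 active = mean inhibition across replicates of 60% or more, whatever share of single replicates reaches that level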
TWEAK Fn14 block = inhibitors of TWEAK-Fn14 signaling, primary screen, luciferase reporter cells, uHTS. TWEAK-stimulated Fn14 reporter cells, luciferase luminescence, 8 h. inhibition, % at 10 µM. actives 2% (n = 360,000); in the data active = inhibition above about 50%
HIF-2a block = HIF-2a reporter inhibitors, primary screen, luminescence, 786-0 RCC cells. 786-0 RCC cells HIF-2a reporter, luciferase luminescence, overnight. inhibition, % at 18.8 µM. actives 0.72% (n = 360,000);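 active = inhibition of the luminescence signal of 40% or more relative to plate controls, in a single-dose primary screen at 18.75 µM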
TROY NFkB inh = inhibitors of TROY-driven NF-kB signaling, primary screen, Q293 LMP1-TROYcd cells, NF-kB luciferase, uHTS. AID 1347056, 2019. Q293 LMP1-TROYcd NF-kB luciferase reporter, 4 h. actives 0.98% (n = 360,000). inhibition, % at 10 µM;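 active = compounds whose plate-normalised and pattern-corrected inhibition of the luciferase reporter signal at the single screening dose is 50% or more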
The depositor's hits bear a star; . = no result given.

SMILES	Shn3 3UTR inh	EBV LMP1 NFkB	TRPM1 prom inh	TWEAK Fn14 block	HIF-2a block	TROY NFkB inh
Cc1cc(C2=NNC(=NC3CC3)SC2)c(C)n1-c1ccccc1	94*	74*	100*	96*	91*	47
Cc1ccnc(NC(=O)COc2ccccc2[N+](=O)[O-])c1	10	14	-20	51*	-45	7
O=C(CN1C(=O)NC2(CCc3ccccc32)C1=O)NCc1ccc(Cl)cc1 (centres undefined)	4	-5	9	-1	18	-3
O=C(N/N=C\c1c(O)ccc2ccccc12)c1ccc(O)cc1	91*	35	36	-2	-62	1
Cc1nc(CS(=O)(=O)c2ccccn2)sc1C(=O)NNC(=O)c1ccccc1	-3	-5	8	-1	10	-12
Cc1nc(Sc2ccccc2)c(C#N)c(C)c1[N+](=O)[O-]	.	4	-11	-23	8	17
C[N+](C)(C)C(Cc1ccccc1)C(=O)[O-] (centres undefined)	-24	0	3	-21	0	-19
COC(=O)c1ccc(N=c2sc(C(=O)OC)cc(=O)n2C)cc1	-18	7	11	45	25	-6
C[C@@H]1CN([C@@H](C)CO)C(=O)CCCn2nncc2CO[C@H]1CN(C)C(=O)Nc1ccc(F)cc1	8	9	.	-18	10	-6
CCCC(C(=O)NCCC(C)C)N(Cc1ccccc1Cl)C(=O)c1snc(C(N)=O)c1N (centres undefined)	11	-2	5	4	20	-5
CC1(C)CC2CC(C)(CN2S(=O)(=O)c2ccc(F)cc2F)C1 (centres undefined)	10	3	2	15	8	2
Cc1ccc(NC(=O)c2cccs2)cc1S(=O)(=O)Nc1cccc(Cl)c1	32	-8	0	60*	24	39
Cc1cc(OCc2cc(C(=O)N3CCC(Oc4cccnc4)CC3)no2)cc(C)c1Cl	68	-3	2	27	-36	50*
Cn1cc(C(=O)c2ccc(Cl)cc2)cc1-c1nc2ccccc2n1C	70	1	9	52*	4	57*
CC(CC(=O)c1cccs1)CC(=O)c1cccs1	-88	-22	-72	18	-211	-74
COC(=O)N1C(=O)[C@@](c2ccc(OC)cc2)(C(C)C)N1C(=O)OC	-14	0	-7	57*	27	16
COc1ccc(/C=C2\SC(=O)N(CCNC(=O)Cc3coc4cc(OC)ccc34)C2=O)cc1	19	-9	-18	41	-82	1
COc1ccc(-c2nn(-c3ccccc3)cc2CNC[C@H]2O[C@@H](n3cnc(C(N)=O)n3)[C@H](O)[C@@H]2O)cc1	-7	-2	-3	-32	-8	-18
CN(C)c1ccc(Nc2nc(N)c([N+](=O)[O-])c(N3CCOCC3)n2)cc1	31	3	-3	26	-23	70*
O=C(CCCN1C(=O)/C(=C/c2ccccc2Cl)SC1=S)N1CCCC1	-35	7	21	58*	59*	11
CC(C)(C)c1ccc(C2CC2C(=O)N/N=C\c2ccc[nH]2)cc1 (centres undefined)	95*	-64	5	33	-25	-6
Cc1cc(=S)[nH]c2ccccc12	4	63*	9	-14	16	9
COc1ccc(/C=N/NS(=O)(=O)c2ccc(C)cc2)cc1OC(=O)c1ccc(C)cc1	-5	0	3	55*	-16	6
N#C/C(=C\c1ccc(N2CCOCC2)o1)c1ccccc1	92*	-27	-89	9	-260	-6
CCN1CCC(O)(C(C(=O)OC)c2ccccc2)CC1 (centres undefined)	-5	-3	-10	7	10	-2
SMILES	Shn3 3UTR inh	EBV LMP1 NFkB	TRPM1 prom inh	TWEAK Fn14 block	HIF-2a block	TROY NFkB inh
CN(Cc1cn(C)nc1-c1ccc(Oc2ccccc2)cc1)Cc1cnc2ccccn12	75	9	15	77*	8	44
O=C(Nc1nc(-c2ccccc2)cs1)C1COc2ccccc2O1 (centres undefined)	-11	0	-21	8	-83	.
COc1cc2[nH]c3c(N4CCN(c5ccccn5)CC4)ncnc3c2cc1OC	45	-6	38	73*	24	38
COCCN(C(=O)c1ccc2c(c1)C(=O)N(c1ccccc1Cl)C2=O)c1c(N)n(CC(C)C)c(=O)[nH]c1=O	-18	-4	1	0	10	4
COc1ccc(/C=C(\C#N)C(=O)NC(C)c2ccccc2)cc1O (centres undefined)	0	11	-9	2	0	-29
CC(=O)c1ccc(OCc2nnn(CC(=O)NS(=O)(=O)c3ccc(C)cc3)c2-c2ccccc2)cc1	-7	.	.	-4	8	2
CCc1n[nH]c(=S)n1/N=C/c1ccc(N(C)c2ccccc2)cc1	-17	76*	-2	-13	-7	27
Cc1ccc(Nc2nc(NCc3ccco3)c3ccccc3n2)cc1	96*	-11	-21	85*	-130	70*
C=C1C(=O)CC2=C1[C@](Cc1ccc(F)cc1)(C(=O)OC)N(C(=O)c1ccccc1)C2	.	.	.	16	14	-10
CCCCCCCCOC(=O)c1cc([N+](=O)[O-])c(Sc2ncnc3nc[nH]c23)c([N+](=O)[O-])c1	99*	8	43	20	-53	-4
O=C(CN1C(=O)c2ccccc2S1(=O)=O)c1ccccc1F	48	45*	26	93*	7	78*
O=C(COc1ccccc1)N[C@@H]1c2ccccc2CC[C@@H]1O	-13	-6	-11	-1	13	-9
C[C@@H](NC(=O)c1ncn(Cc2ccccc2)c1C(=O)N[C@H](C)c1ccccc1)c1ccccc1	11	-3	14	-3	16	9
Cc1cc(C(=O)Nc2ccc3c(c2)OCCO3)ccc1[N+](=O)[O-]	21	4	9	62*	-59	26
COc1ccccc1C(=O)Nc1c(-c2ccccc2)nc2ccccn12	11	-14	5	17	-3	-6
COc1ccccc1-c1nnc(SC(C(=O)c2c[nH]c3ccccc23)c2ccccc2)n1C (centres undefined)	25	-6	15	43	35	34
CCSc1nnc(NC(=O)c2cccc(S(=O)(=O)N(C)c3ccccc3)c2)s1	-4	-2	0	0	6	1
Cc1ccc(NC(=O)c2nc[nH]c2C(=O)NCCN(CCNC(=O)c2[nH]cnc2C(=O)Nc2ccc(C)cc2)CCNC(=O)c2[nH]cnc2C(=O)Nc2ccc(C)cc2)cc1	19	-11	32	19	-25	-18
